Results on 39 compounds are retold here after PubChem BioAssay (NCATS).

Activity calls are given as the source filed them. The call rests on the fitted dose curve.

The conditions of the test: Ebola virus entry cell assay, ratio channel.
As for `NC(=O)CC[C@@H]1NC(=O)[C@H](Cc2ccccc2)NC(=O)[C@H](Cc2ccc(O)cc2)NC(=O)[C@@H](N)CSSC[C@@H](C(=O)N2CCC[C@H]2C(=O)N[C@@H](CCCN=C(N)N)C(=O)NCC(N)=O)NC(=O)[C@H](CC(N)=O)NC1=O`, the outcome was inactive.
For `CC(C)c1nc(N(C)S(C)(=O)=O)nc(-c2ccc(F)cc2)c1/C=C/C(O)CC(O)CC(=O)O` (centres undefined) the value was “inactive”; for `Cc1nnc2n1-c1ccc(Cl)cc1C(c1ccccc1)=NC2`, “inactive”.
For the compound `Nc1nc(=O)n([C@@H]2CS[C@H](CO)O2)cc1F`, the result was inactive.
With `COC(=O)C(c1ccccc1)C1CCCCN1` (centres undefined) the entry was “inactive”.
`COc1cc(Br)c(C[N+]2(CCOCCC3CCC4CC3C4(C)C)CCOCC2)cc1OC` (centres undefined): the result was inactive.
With `CC(C=CC1=C(C)CCCC1(C)C)=CC=CC(C)=CC(=O)O` the entry was “inactive”; with `CC(=O)N=c1sc(S(N)(=O)=O)nn1C`, “inactive”.
With `CC(C)(S)[C@@H](N)C(=O)O` the entry was “inactive”.
Regarding `O=C(O)c1cc(N=Nc2ccc(O)c(C(=O)O)c2)ccc1O`, the result was inactive.
With `C[C@@H]1O[C@@H]1P(=O)(O)O` the entry was “inactive”; with `C=CC(N)CCC(=O)O` (centres undefined), “inactive”; with `NC[C@H]1O[C@H](O[C@H]2[C@H](O)[C@@H](O[C@H]3O[C@H](CO)[C@@H](O)[C@H](N)[C@H]3O)[C@H](N)C[C@@H]2N)[C@H](O)[C@@H](O)[C@@H]1O`, “inactive”.
With `CC[C@H](C)C(=O)O[C@H]1C[C@H](O)C=C2C=C[C@H](C)[C@H](CC[C@@H](O)C[C@@H](O)CC(=O)O)[C@H]21` the entry was “inactive”; with `CCCc1nc(C(C)(C)O)c(C(=O)OCc2oc(=O)oc2C)n1Cc1ccc(-c2ccccc2-c2nn[nH]n2)cc1`, “inactive”.
With `C=C1[C@H](CO)[C@@H](O)C[C@@H]1n1cnc2c(=O)[nH]c(N)nc21` the entry was “inactive”.
Turning to `NS(=O)(=O)c1cc(Cl)c(Cl)c(S(N)(=O)=O)c1`, the outcome was inactive.
With `CCC[C@@H]1C[C@@H](C(=O)N[C@@H]([C@H]2O[C@H](SC)[C@H](O)[C@@H](O)[C@H]2O)[C@H](C)Cl)N(C)C1` the entry was “inactive”; with `CCOC(=O)[C@H](CCc1ccccc1)N[C@@H](C)C(=O)N1[C@H](C(=O)O)C[C@H]2CCCC[C@@H]21`, “inactive”.
For `OC[C@H]1O[C@@H](n2cnc3c2NC=NC[C@H]3O)C[C@@H]1O` the value was “inactive”; for `CC(C)C[C@H](CN)CC(=O)O`, “inactive”; for `COCC1=C(C(=O)OC(C)OC(=O)OC(C)C)N2C(=O)[C@@H](NC(=O)/C(=N\OC)c3csc(N)n3)[C@H]2SC1` (some centres undefined), “inactive”.
Consider `CC(=O)S[C@@H]1CC2=CC(=O)CC[C@]2(C)[C@H]2CC[C@@]3(C)[C@@H](CC[C@@]34CCC(=O)O4)[C@H]12`, for which the outcome was inactive.
For `CCCCC[C@H](O)/C=C/[C@@H]1[C@H]2C/C(=C/CCCC(=O)O)O[C@H]2C[C@H]1O`, the result was inactive.
Consider `CCCCCN(C)CCC(O)(P(=O)(O)O)P(=O)(O)O`, for which the outcome was inactive.
With `CN[C@@H]1[C@H](O[C@H]2[C@H](O[C@H]3[C@H](O)[C@@H](O)[C@H](N=C(N)N)[C@@H](O)[C@@H]3N=C(N)N)O[C@@H](C)[C@]2(O)C=O)O[C@@H](CO)[C@H](O)[C@H]1O` the entry was “inactive”; with `CO[C@H]1C=CO[C@@]2(C)Oc3c(C)c(O)c4c(O)c(c5c(nc6cc(C)ccn65)c4c3C2=O)NC(=O)/C(C)=C\C=C[C@H](C)[C@H](O)[C@@H](C)[C@@H](O)[C@@H](C)[C@H](OC(C)=O)[C@@H]1C`, “inactive”.
With `CCC[C@@]1(CCc2ccccc2)CC(O)=C([C@H](CC)c2cccc(NS(=O)(=O)c3ccc(C(F)(F)F)cn3)c2)C(=O)O1` the entry was “inactive”.
In the case of `CSCC[C@H](NC(=O)[C@H](Cc1ccc(OS(=O)(=O)O)cc1)NC(=O)[C@@H](N)CC(=O)O)C(=O)NCC(=O)N[C@@H](Cc1c[nH]c2ccccc12)C(=O)N[C@@H](CCSC)C(=O)N[C@@H](CC(=O)O)C(=O)N[C@@H](Cc1ccccc1)C(N)=O`, the outcome was inactive.
For `CC(C)(C)NC(=O)[C@@H]1C[C@@H]2CCCC[C@@H]2CN1C[C@@H](O)[C@H](Cc1ccccc1)NC(=O)[C@H](CC(N)=O)NC(=O)c1ccc2ccccc2n1` the value was “inactive”; for `O=C1Nc2ccc(Cl)cc2C(c2ccccc2)=NC1O` (centres undefined), “inactive”; for `CCN(CC)C(=O)[C@]1(c2ccccc2)C[C@@H]1CN`, “inactive”.
On to `Nc1nc2[nH]cc(CCc3ccc(C(=O)N[C@@H](CCC(=O)O)C(=O)O)cc3)c2c(=O)[nH]1`, for which the outcome was inactive.
With `CN1C(=O)C(O)N=C(c2ccccc2)c2cc(Cl)ccc21` (centres undefined) the entry was “inactive”; with `Nc1nc(NC2CC2)c2ncn([C@@H]3C=C[C@@H](CO)C3)c2n1`, “inactive”.
For `CN[C@@H]1CCc2[nH]c3ccc(C(N)=O)cc3c2C1` the value was “inactive”; for `N[C@@H](Cc1cc(I)c(Oc2ccc(O)c(I)c2)c(I)c1)C(=O)O`, “inactive”.
Turning to `CCNC(=O)[C@@H]1CCCN1C(=O)[C@H](CCCN=C(N)N)NC(=O)[C@H](CC(C)C)NC(=O)[C@@H](CC(C)C)NC(=O)[C@H](Cc1ccc(O)cc1)NC(=O)[C@H](CO)NC(=O)[C@H](Cc1c[nH]c2ccccc12)NC(=O)[C@H](Cc1cnc[nH]1)NC(=O)[C@@H]1CCC(=O)N1`, the outcome was inactive.
On to `CCCCCCCN(CC)CCCC(O)c1ccc(NS(C)(=O)=O)cc1` (centres undefined), for which the result was inactive.
